Results: PubChem BioAssay (NCATS)
Results filed as inconclusive are left out. A call without a number means that no potency is given here. Calls of active or inactive are those of the source. The call rests on the fitted dose curve; in most records, active means well fitted cell-killing curve with a large enough effect; inconclusive means small, poorly fitted or top-dose-only effect; inactive means flat fitted curve, though single readings scatter.

Assay: qHTS of pediatric cancer cell lines to identify multiple opportunities for drug repurposing: Primary screen for Rh18 cells (AID 1347102); further: nearly all actives have a fitted effect of over 65% in size
Conditions: Rh18 rhabdomyosarcoma viability, CellTiter-Glo luminescence, 48 h; series mostly up to 46 µM
Source text: Drug repurposing or repositioning has been offered as a strategy for drug development in oncology programs. This approach has special potential for childhood cancers and other rare or orphan diseases, where the expected return on new drug development has been a disincentive to pharmaceuticals.
In this project we exploit the poly-pharmacology of drugs to discover new indications via phenotypic screening of a panel of 19 well-characterized cell lines derived from solid tumors seen in children and adolescents. The goal is to identify approved drugs with previously unrecognized anticancer properties that has the potential to reveal new mechanisms and biological processes involved in carcinogenesis or drug resistance. We employed a titration-based paradigm (quantitative high-throughput screening or qHTS), where all compounds were tested at multiple concentrations for their effect on cell viability. Concentration-response curves (CRCs) were derived directly from the primary screen, and both potency and efficacy values were used to identify compounds with robust bioactivity profiles. We screened the NIH Chemical Genomics Center (NCGC) Pharmaceutical Collection (NPC) and Mechanism Interrogation Plate (MIPE) small molecule collections of approved and investigational compounds against these cell lines; and measured metabolically active cells after 48 hours of compound treatment as a proxy for cell viability.
Assay Submitter: Nathalia J. Martinez, National Center for Advancing Translational Sciences, National Institutes of Health, Rockville, MD, USA; email: natalia.martinez@nih.gov
[1] Shen, M et al. Quantitative high-throughput phenotypic screening of pediatric cancer cell lines identifies multiple opportunities for drug repurposing. Oncotarget 2017 Dec 19;9(4):4758-4772. PMID 29435139.
The cells were obtained from University of North Carolina (UNC), Pediatric Preclinical Testing Program (PPT), and Coriell Institute (CI).
qHTS cell viability assay:
Cells were assayed in growth media at a density of 500-1,000 cells/well. Five microliters of cells were dispensed into 1,536-well, white, solid-bottom, TC-treated plates (Greiner Bio One) using a multidrop dispenser and incubated at 37 degrees C, 5% CO2, under a humidified atmosphere for 5 hours. Twenty-three nanoliters of compounds and controls (neutral control DMSO or positive control bortezomib at final concentration of 2.3 µM) were subsequently transferred by Kalypsys pintool. For primary screens, the MIPE collection was tested at 11-point dilutions (final concentrations range from 0.78 nM to 46 µM) and the NPC collection at 8-point dilutions (final concentrations range from 0.59 nM to 46 µM). Compounds tested in follow-up screens were assayed at 11-point dilutions. Cells were incubated for 48 hours, followed by addition of 3 µL of CellTiter-Glo (Promega). After a 15 min incubation at room temperature, samples were analyzed for luminescence intensity using a ViewLux High-throughput CCD imager equipped with clear filters.
Potency means the concentration at half of the fitted maximal effect.

Row | SMILES | Potency
1 | CN(C)CCCNC(=O)c1ccc(-c2cc(O)c3ncccc3c2)cc1 | inactive
2 | Cc1cnc(CNC(=O)c2c(=O)c3ccc(N4CCCN(C)CC4)nc3n3c2sc2ccccc23)cn1 | inactive
3 | COc1cc2nccc(Oc3ccc(NC(=O)Nc4cc(C)on4)c(Cl)c3)c2cc1OC | 18.7 µM (active)
4 | Nc1ncnc2c1c(-c1cccc(OCc3ccccc3)c1)cn2C1CC(CN2CCC2)C1 (stereo not given) | inactive
5 | CC(C)(C)c1nc(-c2cccc(NS(=O)(=O)c3c(F)cccc3F)c2F)c(-c2ccnc(N)n2)s1 | inactive
6 | CCOC(=O)[C@H]1O[C@H]1C(=O)N[C@@H](CC(C)C)C(=O)NCCC(C)C | inactive
7 | c1cc(OCCN2CCCCC2)cc(-c2n[nH]c3ccc(-c4ncn[nH]4)cc23)c1 | inactive
8 | Cc1ccc(S(=O)(=O)OCC(=O)Nc2ccc(C(=O)O)c(O)c2)cc1 | inactive
9 | CCOC(=O)[C@H](CCc1ccccc1)N[C@@H](C)C(=O)N1CCCC1C(=O)O (stereo not given in full) | inactive
10 | Cc1ccc2c(c1)c1c(n2CCc2ccc(C)nc2)CCN(C)C1 | inactive
11 | CC1(C)OC2CC3C4CC(F)C5=CC(=O)C=CC5(C)C4C(O)CC3(C)[C@]2(C(=O)CO)O1 (stereo not given in full) | inactive
12 | CC(C)(CO)[C@@H](O)C(=O)NCCC(=O)O | inactive
13 | O=S(=O)(NCCNCC=Cc1ccc(Br)cc1)c1cccc2cnccc12 | 16.6 µM (active)
14 | CNC(=O)c1ccc2c(C(=Nc3cccc(CN(C)C)c3)c3ccccc3)c(O)[nH]c2c1 | inactive
15 | COc1cc2c(cc1OC)CC(=O)N(CCCN(C)C[C@H]1Cc3cc(OC)c(OC)cc31)CC2 | inactive
16 | CC(C)CNc1ccnc(NCc2csc(-c3ccccc3)n2)n1 | 23.5 µM (active)
17 | COc1ccc2c(c1)CC[C@H]1[C@@H]2CC[C@]2(C)[C@@H](NCCCCCCN3C(=O)C=CC3=O)CC[C@H]12 | inactive
18 | COc1ccc(-c2ccc3ncc4c(c3c2)n(-c2ccc(N3CCNCC3)c(C(F)(F)F)c2)c(=O)n4C)cn1 | 0.0418 µM (active)
19 | Cc1nc(NC(=O)N2CCC[C@@H]2C(N)=O)sc1-c1csc(C(C)(C)C)n1 | 7.43 µM (active)
20 | CCC=CC[C@H]1C(=O)CC[C@@H]1CC(=O)OC | inactive

Row | SMILES | Potency
21 | O=C(c1ccc(C(=O)N2CCC(N3CCCC3)CC2)c(Nc2ccccc2)c1)N1CCC(N2CCCC2)CC1 | inactive
22 | CCCCC(C)(C)[C@H](O)C=C[C@H]1[C@H](O)CC(=O)[C@H]1CC=CCCCC(=O)O | inactive
23 | COc1ccc(C=CC(=O)Nc2ccccc2C(=O)O)cc1OC | inactive
24 | NS(=O)(=O)c1ccc(Nc2nc(OCC3CCCCC3)c3[nH]cnc3n2)cc1 | inactive
25 | Nc1[nH]nc2nnc(-c3c(-c4ccccc4)nn4ccccc34)cc12 | 2.64 µM (active)
26 | CN1CCN2c3ncccc3Cc3ccccc3C2C1 (stereo not given) | inactive
27 | CN(C)CCN(Cc1ccc(Cl)cc1)c1ccccn1 | inactive
28 | C[C@H](c1ccc(F)cc1CCCC(=O)O)N(c1cc(F)ccc1F)S(=O)(=O)c1ccc(Cl)cc1 | inactive
29 | CO[C@H]1/C=C\O[C@@]2(C)Oc3c(C)c(O)c4c(O)c(c(C=NN5CCN(C6CCCC6)CC5)c(O)c4c3C2=O)NC(=O)C(C)=CC=C[C@H](C)[C@H](O)[C@@H](C)[C@@H](O)[C@@H](C)[C@H](OC(C)=O)[C@H]1C | 0.118 µM (active)
30 | COc1ccc(CCC(=O)Nc2nc3ccc(Cl)cc3s2)cc1OC | inactive
31 | COc1cc2c(cc1OC)[C@@H]1Cc3ccc(OC)c(OC)c3CN1CC2 | inactive
32 | CCCCC(C=O)NC(=O)C(CC(C)C)NC(=O)OCc1ccccc1 (stereo not given) | inactive
33 | Fc1ccc(C(c2ccc(F)cc2)N2CCN(CC=Cc3ccccc3)CC2)cc1 | inactive
34 | CCC(=C(CC)c1ccc(O)cc1)c1ccc(O)cc1 | inactive
35 | COc1ccc(-c2oc3c(CC=C(C)C)c(O)cc(O)c3c(=O)c2O)cc1 | inactive
36 | COc1ccc(Cn2ccc3ccc(C(=O)NO)cc32)cc1 | inactive
37 | O=C(O)C1=CC(O)C(O)[C@H](O)C1 (stereo not given in full) | inactive
38 | CC1(C)CC(=O)c2c(C(F)(F)F)nn(-c3ccc(C(N)=O)c(NC4CCC(O)CC4)c3)c2C1 (stereo not given) | 0.264 µM (active)
39 | CC(O)=C(C#N)C(=O)Nc1ccc(C(F)(F)F)cc1 | inactive
40 | O=C(Nc1ccccc1)Nc1ccc(-c2ccc(C(=O)[C@H]3CCC[C@H]3C(=O)O)cc2)cc1 | inactive
